According to PubChem BioAssay (NCATS):
Records with an inconclusive call do not appear. The source made the active and inactive calls. Unless noted, the call rests on the fitted dose curve; in most records, active means well fitted curve in the direction sought with a large enough effect; inconclusive means small, poorly fitted or top-dose-only effect, or another doubt; inactive means no such curve, though single readings can be large; an effect the other way counts as inactive or inconclusive.

Legend:
[1] = target: Ubiquitin carboxyl-terminal hydrolase 1 (Homo sapiens) (UniProt O94782); assay: Inhibitors of USP1/UAF1: Pilot qHTS (AID 504865);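 further: rhodamine fluorescence freed from ubiquitin-rhodamine substrate followed over time; top concentration of the series differs between compounds; on the % scale 0 is the no-effect control and ±100 the full control effect; nearly all actives have a fitted effect of over 35% in size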
Outline: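 Kinetic fluorescence assay: 1nM USP1/UAF1, 15 min compound preincubation, then 150nM Ub-Rho; 480/540 nm.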

[2] = S16 Schwann cell PMP22 intronic element beta-lactamase assay (AID 624044; calls by dose curve; further: nearly all actives have a fitted effect of over 15% in size; further: potency means the concentration at half of the fitted maximal effect;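 on ratio activity, negative = inhibition: 0% = DMSO and -100% = potassium clavulanate positive control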); conditions: S16 rat Schwann cells, PMP22 element beta-lactamase FRET, 24 h; ratio activity, negative = inhibition: at 38.3 µM (top of the series)
Outline: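 Beta-lactamase reporter under a PMP22 intronic regulatory element in stable S16 rat Schwann cells; 24 h compound exposure. 460 nm blue signal normalized between DMSO (0%) and potassium clavulanate, with 535 nm FRET tracking viability; curves classed by r2 and response.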

[3] = test system: 7G8; assay: qHTS profiling for inhibitors of Plasmodium falciparum proliferation (AID 504749); further: nearly all actives have a fitted effect of over 60% in size; further: potency means the concentration at half of the fitted maximal effect;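 on activity, negative = inhibition: 0% = DMSO vehicle and full inhibition = artemisinin control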; conditions: P. falciparum in erythrocytes, SYBR Green DNA, 72 h; series mostly up to 28.7 µM
Outline: (§1)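 SYBR Green fluorescence of parasite DNA, read after lysis and overnight dark incubation, measured growth over 72 h in erythrocyte culture at 0.3% parasitemia and 2.5% hematocrit. Data normalised to DMSO and 0.29 uM artemisinin, with plate-drift correction.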

[4] = test system: DIV17; assay: as above; conditions: P. falciparum in erythrocytes, SYBR Green DNA, 72 h; series mostly up to 28.7 µM
Outline: as §1

[5] = test system: PC26; assay: as above; conditions: P. falciparum in erythrocytes, SYBR Green DNA, 72 h; series mostly up to 28.7 µM
Outline: as §1

[6] = test system: W2; assay: as above; conditions: P. falciparum in erythrocytes, SYBR Green DNA, 72 h; series mostly up to 28.7 µM
Outline: as §1

[7] = target: Tyrosyl-DNA phosphodiesterase 1 (Homo sapiens) (UniProt Q9NUW8); assay: Confirmation Assay for Inhibitors of Tyrosyl-DNA Phosphodiesterase (TDP1) (AID 489007); conditions: recombinant human TDP1 enzymatic activity, dose-response; further: potency means the concentration at half of the fitted maximal effect; nearly all actives have a fitted effect of over 40% in size
Outline: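 AlphaScreen assay of tyrosine-FITC cleavage from a biotinylated DNA substrate (15 nM) by E. coli-expressed human Tdp1 (1 nM). Sequence: compound preincubation 15 min, reaction 5 min, bead detection 10 min, all at room temperature. No-enzyme wells give maximum signal.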

[8] = target: Cytochrome P450 3A4 (Homo sapiens) (UniProt P08684); assay: qHTS Assay for Inhibitors and Substrates of Cytochrome P450 3A4 (AID 884); further: on the % scale 0 is the no-effect control and ±100 the full control effect; nearly all actives have a fitted effect of over 50% in size
Outline: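 Luminescent readout of luciferin produced by CYP3A4 (20 nM) dealkylation of Luciferin-PPXE, 25 uM (its KM). NADPH-driven reaction ran 60 min at RT after 10 min compound preincubation; data scaled to 57 uM ketoconazole as 100% inhibition.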

[9] = Confirmation and Secondary Assay for Modulators of Hemoglobin Beta Chain Splicing at IVS2 654 locus (AID 910);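 further: HeLa cells stably carrying EGFP split by mutant beta-globin IVS2-654 intron; per-well total GFP intensity by laser scanning cytometry after 2-day treatment; % of control where 0% means no effect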
Outline: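 Readout: per-well total peak green fluorescence (488 nm ex, 500–520 nm em) from objects 5–250 µm, reflecting correct splicing of an EGFP-654 reporter. Compounds were applied for 2 days at 37 °C to overnight-plated HeLa EGFP-654 cells; controls were DMSO and 500 nM IVS2-654 PNA.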

[10] = Confirmation and Secondary Assay for Modulators of Hemoglobin Beta Chain Splicing at IVS2 705 locus (AID 930);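 further: HeLa cells stably expressing the EGFP-705 splicing reporter; % of control where 0% means no effect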
Outline: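 HeLa cells stably carrying EGFP interrupted by mutant beta-globin IVS2-705 intron (CMV-driven) were seeded at 500 cells/well, treated next day with compound for 2 days at 37C; corrected splicing restores EGFP, read as total peak GFP intensity per well.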

[11] = S16 Schwann cell viability assay (CellTiter-Glo assay) (AID 624031); further: nearly all actives have a fitted effect of over 70% in size; further: potency means the concentration at half of the fitted maximal effect
Outline: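 Native S16 rat Schwann cells in DMEM/10% FBS without phenol red were incubated overnight, then exposed to compounds for 24 h at 37 °C/5% CO2. Viability was read as ATP luminescence (CellTiter-Glo), normalized to no-cell wells and DMSO (0%).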

[12] = Inducers of the Endoplasmic Reticulum Stress Response (ERSR) in human glioma: Validation (AID 504836); further: 0% is about no effect
Outline: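 ERSR induction read as luciferase luminescence (Bright-Glo, 10 min at room temperature) in stably transfected human U87-MG glioma cells exposed to compounds for 16 h, using GRP78 as sensor.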

[13] = target: Bile acid receptor (Homo sapiens) (UniProt Q96RI1); assay: qHTS assay for small molecule antagonists of farnesoid X receptor signaling (AID 588526; calls by dose curve; further: on the % scale 0 is the no-effect control and ±100 the full control effect)
Outline: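 Beta-lactamase reporter antagonist mode: HEK293T FXR-UAS-bla cells, titrated compound, CDCA stimulation, 16 h 37 C, CCF4 dye 2 h RT. Data normalized to CDCA 50 uM and DMSO; Hill-fit IC50.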

Cytochrome P450 3A4 (Homo sapiens), sequence (P08684 whole entry, looked up): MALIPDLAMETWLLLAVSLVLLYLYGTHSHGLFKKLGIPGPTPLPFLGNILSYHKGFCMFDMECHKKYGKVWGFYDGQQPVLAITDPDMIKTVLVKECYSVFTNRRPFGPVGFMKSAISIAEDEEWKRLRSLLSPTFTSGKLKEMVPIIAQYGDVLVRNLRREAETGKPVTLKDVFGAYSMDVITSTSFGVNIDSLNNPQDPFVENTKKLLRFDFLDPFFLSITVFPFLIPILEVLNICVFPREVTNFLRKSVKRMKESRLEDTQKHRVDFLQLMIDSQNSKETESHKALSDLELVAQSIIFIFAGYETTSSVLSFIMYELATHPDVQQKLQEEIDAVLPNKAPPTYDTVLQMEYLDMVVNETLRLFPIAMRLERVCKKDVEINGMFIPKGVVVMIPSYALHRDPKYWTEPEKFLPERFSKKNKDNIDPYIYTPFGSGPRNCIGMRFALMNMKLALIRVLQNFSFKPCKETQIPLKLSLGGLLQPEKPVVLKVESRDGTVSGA
Ubiquitin carboxyl-terminal hydrolase 1 (Homo sapiens), sequence (O94782 whole entry, looked up): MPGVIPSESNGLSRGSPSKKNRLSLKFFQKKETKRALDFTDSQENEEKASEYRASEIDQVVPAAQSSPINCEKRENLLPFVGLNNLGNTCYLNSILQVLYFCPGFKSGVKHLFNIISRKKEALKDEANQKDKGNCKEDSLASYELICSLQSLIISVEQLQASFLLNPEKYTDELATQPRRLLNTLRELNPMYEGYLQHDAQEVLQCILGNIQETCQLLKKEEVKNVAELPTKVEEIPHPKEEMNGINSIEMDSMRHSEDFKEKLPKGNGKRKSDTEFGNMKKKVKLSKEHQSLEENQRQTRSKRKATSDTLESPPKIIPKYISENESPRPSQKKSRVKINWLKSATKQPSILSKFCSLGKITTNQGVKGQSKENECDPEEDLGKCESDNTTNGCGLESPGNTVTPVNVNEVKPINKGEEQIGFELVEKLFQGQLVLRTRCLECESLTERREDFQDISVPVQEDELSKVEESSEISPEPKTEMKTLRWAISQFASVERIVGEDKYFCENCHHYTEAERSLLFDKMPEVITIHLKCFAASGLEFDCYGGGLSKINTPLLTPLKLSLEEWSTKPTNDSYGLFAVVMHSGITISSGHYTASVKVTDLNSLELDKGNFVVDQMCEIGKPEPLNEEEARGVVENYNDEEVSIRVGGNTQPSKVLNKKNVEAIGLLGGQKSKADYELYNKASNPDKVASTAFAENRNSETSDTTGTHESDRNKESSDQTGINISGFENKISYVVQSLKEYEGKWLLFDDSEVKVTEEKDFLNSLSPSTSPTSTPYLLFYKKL
Tyrosyl-DNA phosphodiesterase 1 (Homo sapiens), sequence (Q9NUW8 whole entry, looked up): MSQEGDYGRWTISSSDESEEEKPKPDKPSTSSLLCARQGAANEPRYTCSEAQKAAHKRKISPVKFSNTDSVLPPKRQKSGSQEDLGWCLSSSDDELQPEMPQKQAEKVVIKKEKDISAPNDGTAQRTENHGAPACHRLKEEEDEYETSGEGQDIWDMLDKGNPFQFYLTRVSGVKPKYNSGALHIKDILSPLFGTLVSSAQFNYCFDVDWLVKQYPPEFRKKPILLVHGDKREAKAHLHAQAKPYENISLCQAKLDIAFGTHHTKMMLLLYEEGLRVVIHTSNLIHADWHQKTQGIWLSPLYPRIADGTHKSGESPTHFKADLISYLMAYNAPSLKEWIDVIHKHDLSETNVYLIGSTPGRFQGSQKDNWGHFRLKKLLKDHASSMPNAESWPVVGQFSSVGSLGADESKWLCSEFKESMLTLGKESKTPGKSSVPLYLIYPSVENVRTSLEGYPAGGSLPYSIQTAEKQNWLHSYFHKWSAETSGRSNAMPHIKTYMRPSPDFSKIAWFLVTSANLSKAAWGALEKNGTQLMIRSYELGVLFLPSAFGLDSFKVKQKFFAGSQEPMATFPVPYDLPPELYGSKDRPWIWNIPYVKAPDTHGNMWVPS
Bile acid receptor (Homo sapiens), sequence (Q96RI1 whole entry, looked up): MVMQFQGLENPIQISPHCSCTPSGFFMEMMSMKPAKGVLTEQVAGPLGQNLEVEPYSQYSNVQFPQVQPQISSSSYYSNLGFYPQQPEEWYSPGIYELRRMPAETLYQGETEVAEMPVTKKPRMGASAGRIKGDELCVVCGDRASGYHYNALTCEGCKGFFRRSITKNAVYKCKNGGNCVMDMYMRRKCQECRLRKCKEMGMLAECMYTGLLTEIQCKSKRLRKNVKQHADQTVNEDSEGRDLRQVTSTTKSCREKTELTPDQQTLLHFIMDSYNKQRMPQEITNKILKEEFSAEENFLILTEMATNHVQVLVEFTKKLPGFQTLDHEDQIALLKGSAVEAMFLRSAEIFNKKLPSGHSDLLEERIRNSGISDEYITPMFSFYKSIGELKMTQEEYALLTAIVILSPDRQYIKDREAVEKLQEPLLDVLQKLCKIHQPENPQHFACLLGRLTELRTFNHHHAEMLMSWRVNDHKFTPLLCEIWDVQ

COc1ccc2c3c1O[C@H]1[C@@H](O)C=C[C@H]4C(C2)NCCC341 (stereo partly specified)
inactive: Potency [1] | Potency [2] | Potency [3] | Potency [4] | Potency [5] | Potency [6]

CCOc1ccc2nc(N=Nc3c(O)[nH]c(=O)[nH]c3=O)sc2c1
active: Potency [7] 100 µM

O=[N+]([O-])OC1CO[C@H]2C(O[N+](=O)[O-])COC12 (stereo partly specified)
inactive: Potency [8] | Potency [9] | outcome [10] | Potency [1] | Potency [2] | Potency [3] | Potency [4] | Potency [5] | Potency [6]

CC1OC(O[C@H]2C[C@@H](O)[C@]3(CO)[C@@H]4C(CC[C@]3(O)C2)[C@@]2(O)CC[C@H](C3=CC(=O)OC3)[C@@]2(C)C[C@H]4O)C(O)C(O)C1O (stereo partly specified)
inactive: Potency [1] | Potency [11] | Potency [2] | Potency [3] | Potency [4]

O=C1NC(=S)NC(=O)C1=Cc1ccc2c(c1)CCN2CCCCl
active: Potency [7] 2.51 µM

[S]=[Sb][S][Sb]=[S]
inactive: Potency [1] | Potency [2] | Potency [3] | Potency [4] | Potency [6]

CCOC(=O)/C=C(C)/C=C/CC(C)CCCC(C)C (stereo unspecified)
inactive: Potency [1] | Potency [2] | Potency [3] | Potency [4] | Potency [5] | Potency [6]

CCCCCCC(=O)O[C@H]1CC[C@H]2[C@@H]3CCC4CC(=O)C=C(C)[C@]4(C)[C@H]3CC[C@]12C (stereo partly specified)
inactive: Potency [11] | Potency [2] | Potency [5]
active: Potency [3] 8.91 µM | Potency [6] 7.57 µM

C[C@H](N)Cc1ccccc1
inactive: Potency [1] | Potency [2] | Potency [3] | Potency [5] | Potency [6]

CCCCCc1cc(O)c2c(c1)OC(C)(C)C1CC=C(C)CC21 (stereo unspecified)
active: Potency [3] 0.708 µM | Potency [4] 1.51 µM | Potency [5] 1.9 µM | Potency [6] 1.51 µM

CCCN1CCCC2Cc3nc(N)ncc3CC21 (stereo unspecified)
inactive: Potency [1] | Potency [2] | Potency [3] | Potency [4] | Potency [5] | Potency [6]

C=CC[N+]1(C)CCC23c4c5ccc(O)c4O[C@H]2C(=O)CC[C@@]3(O)C1C5 (stereo partly specified)
inactive: Potency [1] | Potency [2] | Potency [3] | Potency [4] | Potency [5] | Potency [6]

CCOC(=O)C1CCN(/C=C2/C(=O)NC(=O)N(Cc3ccco3)C2=O)CC1
active: Potency [7] 44.7 µM

C=CC[C@]1(O)CCC2C3CCC4=CCCCC4C3CCC21C (stereo partly specified)
inactive: Potency [2] | Potency [4] | Potency [5]

CCC(=O)OC1(c2ccccc2)CCN(C)CC1C (stereo unspecified)
active: Potency [6] 3.79 µM
inactive: Potency [1] | Potency [2]

C#C[C@]1(O)CC[C@H]2[C@@H]3CCC4=CC(=O)CCC4(C)[C@H]3CCC21C (stereo partly specified)
inactive: Potency [2] | Potency [4] | Potency [5] | Potency [6]

Cc1cc2c(cc1Cl)N(C(=O)Nc1ccc(Oc3cccnc3C)nc1)CC2
inactive: outcome [12]

COc1ccccc1N1CCN(CCN(C(=O)c2ccc(I)cc2)c2ccccn2)CC1
inactive: outcome [12]

CC(C)CCC(=O)OC1CCC2C3CCC4=CC(=O)CC[C@]4(C)C3CC[C@]12C (stereo partly specified)
inactive: Potency [4]
active: Potency [3] 10 µM

CC#CCOC(=O)c1c(C)nc2sc3c(c2c1N)CCC(O)C3 (stereo unspecified)
inactive: outcome [12]

CC(Cc1ccccc1)N(C)C (stereo unspecified)
inactive: Potency [1] | Potency [2] | Potency [4] | Potency [5]

C[C@]12CC[C@H]3[C@@H](CC[C@@]45O[C@@H]4C(=O)C(C#N)C[C@]35C)[C@@H]1CC[C@@H]2O (stereo partly specified)
inactive: Potency [1] | Potency [2] | Potency [3] | Potency [5]

CC1CC[C@@]2(NC1)OC1CC3C4CC[C@@H]5CC(O)CC[C@@]5(C)C4CC[C@]3(C)C1C2C (stereo partly specified)
inactive: Potency [8] | Potency [9] | outcome [10] | Potency [2]
active: Potency [3] 12.6 µM

CCC/C=C/C=C/C(=O)OC1/C(=C/C(=O)OC)CC2CC(C(C)O)OC(=O)CC(O)CC3CC(OC(C)=O)C(C)(C)C(O)(CC4C/C(=C/C(=O)OC)CC(/C=C\C(C)(C)C1(O)O2)O4)O3 (stereo unspecified)
active: ratio activity, negative = inhibition [2] -43.6% | Potency [3] 0.708 µM | Potency [4] 0.953 µM | Potency [5] 0.953 µM | Potency [6] 0.953 µM

O=C(c1ccc(Cl)cc1)N1CCN(c2ccc([N+](=O)[O-])c3ncccc23)CC1
inactive: outcome [12]

COC(=O)C1C(OC(=O)c2ccccc2)CC2CCC1N2C (stereo unspecified)
inactive: Potency [1] | Potency [11] | Potency [2] | Potency [3] | Potency [4] | Potency [5] | Potency [6]

Cc1cc(NC2CCCCC2)nc(-n2nc(C)cc2C)n1
inactive: outcome [12]

C=C1CC2C(CC[C@]3(C)C(=O)CCC23)[C@]2(C)C=CC(=O)C=C12 (stereo partly specified)
inactive: Potency [8] | Potency [9] | outcome [10] | Potency [1] | Potency [4] | Potency [5]

CCN(CC)C(=O)N[C@@H]1C=C2c3cccc4[nH]cc(c34)C[C@H]2N(C)C1
active: Potency [3] 8.91 µM | Potency [4] 10.7 µM | Potency [5] 12 µM | Potency [6] 5.36 µM
inactive: Potency [1] | Potency [2]

C#CC1(O)C=CC2C3CCC4=CC(=O)CCC4C3CCC21CC (stereo unspecified)
inactive: Potency [1] | Potency [2]
active: Potency [3] 12.6 µM | Potency [4] 9.53 µM | Potency [5] 6.75 µM | Potency [6] 6.01 µM

COC(C(=O)C(O)C(C)O)C1Cc2cc3cc(OC4CC(OC5CC(O)C(OC)C(C)O5)C(OC(C)=O)C(C)O4)c(C)c(O)c3c(O)c2C(=O)C1OC1CC(OC2CC(OC3CC(C)(O)C(OC(C)=O)C(C)O3)C(O)C(C)O2)C(O)C(C)O1 (stereo unspecified)
active: Potency [2] 0.0794 µM | Potency [3] 0.112 µM | Potency [4] 2.69 µM | Potency [6] 0.426 µM

CN(C)[C@@H](Cc1ccccc1)c1ccccc1
inactive: Potency [1] | Potency [2] | Potency [5]
active: Potency [6] 4.78 µM

Cc1ccccc1/C=C/C1=NCCN1
inactive: outcome [12]

CC(CO)NC(=O)C1C=C2c3cccc4[nH]cc(c34)CC2N(C)C1 (stereo unspecified)
inactive: Potency [1] | Potency [2] | Potency [3] | Potency [5] | Potency [6]

NS(=O)(=O)C#Cc1ccccc1
inactive: outcome [12]

CC(=O)O[C@H]1C[C@H](O[C@H]2[C@@H](O)CC(O[C@H]3[C@@H](O)C[C@H](O[C@H]4CC[C@@]5(C)[C@H](CC[C@@H]6[C@@H]5CC[C@]5(C)[C@@H](C7=CC(=O)OC7)CC[C@]65O)C4)O[C@@H]3C)O[C@@H]2C)O[C@H](C)[C@H]1O[C@@H]1O[C@H](CO)[C@@H](O)[C@H](O)[C@H]1O (stereo partly specified)
inactive: Potency [1] | Potency [2] | Potency [6]

CCCC(C)C1(CC)C(=O)NC(=S)NC1=O (stereo unspecified)
inactive: Potency [2] | Potency [4] | Potency [5]
active: Potency [6] 9.53 µM

CC(=O)[C@H]1CC[C@H]2C3CC[C@H]4C[C@H](O)CC[C@]4(C)C3CC[C@]12C (stereo partly specified)
inactive: Potency [1] | Potency [2] | Potency [4] | Potency [5]

C[C@@H](N)[C@@H](O)c1ccc(O)c(O)c1
active: Potency [11] 28.7 µM
inactive: Potency [1] | Potency [2] | Potency [3] | Potency [4] | Potency [5] | Potency [6]

CSc1ccccc1N1CCN(CCCCCC(=O)NC2CCCc3ccccc32)CC1 (stereo unspecified)
inactive: outcome [12]

CC(C)=CC1C(C(=O)OCc2coc(Cc3ccccc3)c2)C1(C)C (stereo unspecified)
inactive: Potency [13] | Potency [5]
